Growth data for 13 compounds are collected here from PubChem BioAssay (NCI).

SMILES strings stand for the structures. This is part of a sample that, as a whole, favours compounds with a hit. Of some 83,000 tested, about 20% had one in any assay.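 The endpoint reported here, percent growth, reads 100 for growth as untreated, 0 for no net growth and -100 for all cells dead.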 Unmarked numbers belong to inactive results. The source made the active and inactive calls. The calls were made as follows: active = growth percent below 10; inactive = the rest.

Common to all, as to test: NCI-60 one-dose screen, 48 h (100 = growth as untreated, 0 = no growth, -100 = all killed)
Common to all, as to conditions: 10 µM unless noted

The subject of assay [1] is HCT-15 colon.
Assay [2] deals with HT29 colon.
The subject of assay [3] is SNB-75 CNS.
Assay [4] concerns SNB-19 CNS.
Assay [5] concerns U251 CNS.
Assay [6] deals with PC-3 prostate.
For assay [7], the system named is SK-MEL-5 melanoma.
Assay [8] has as its system UACC-62 melanoma.
Assay [9] deals with LOX IMVI melanoma.
Assay [10] deals with SK-MEL-28 melanoma.

Consider `CCCc1cc2c(=O)c(C(=O)OC)c[nH]c2cc1N(CC)CC`, for which the growth is 95.9% in assay [1]; 110% in [2]; 104% in assay [3]; 99.1% in assay [4]; 104% in assay [5]; 79.6% in assay [6]. Besides, the growth in [7] was 91.5%; in [8], 83%; in assay [9], 108%; in assay [10] it was 112%.
As for `FC(F)(F)c1cc(Nc2ccc3cc(OCCCN4CCOCC4)ccc3n2)ccc1Cl`, the growth was -0.426% (active) in assay [1]; -50.3% (active) in assay [2]; 10.8% in [3]; 41.1% in [4]; -10.6% (active) in assay [5]; 23.5% in assay [6]. For the same compound, the growth in assay [7] was 64.4%; in [8] it was -29.7% (active); in [9] it was -82.1% (active); in assay [10], 13.7%.
As for `COc1ccc(/C=c2\nc3n(-c4ccccc4)c4nc5c6c(sc5c(=N)n4n-3c2=O)CCCC6)cc1`, the growth in assay [1] was 40.7%; in assay [2], 109%; in assay [3] it was 42.9%; in assay [4], 84.9%; in assay [5], 87.5%; in assay [6], 63.5%. The growth is 70.8% in [7], 74.1% in [8], 91.2% in [9] and 102% in [10].
On to `CCOC(=O)c1c2c(n3ccc(NC(=O)OC(C)(C)C)cc13)C(=O)c1ncccc1C2=O`, for which the growth in assay [1] was -69.5% (active); in assay [2], -50.9% (active); in assay [3], -32.2% (active); in [4], -54.4% (active); in [5], -80.8% (active); in [6], -1.36% (active). Further, the growth in assay [7] was -96% (active); in assay [8], -75.8% (active); in [9] it was -68.8% (active); in assay [10], -18.4% (active).
For `COC(=O)[C@]12CC[C@@H](C)[C@H](C)[C@@H]1C1=CC[C@@H]3[C@@]4(C)C(C=O)=C[C@@](C)(COC(=O)c5ccco5)C4=CC[C@@]3(C)[C@]1(C)CC2`, the growth in assay [1] is -31.9% (active); in assay [2], -0.473% (active); in assay [3], 20%; in assay [4], 36.5%; in assay [5], -4.29% (active); in assay [6], 14.1%. Besides, the growth in [7] was -87.1% (active); in [8], -11.1% (active); in [9], -86.3% (active); in assay [10], -45.5% (active).
Consider `C=CCNc1nc(NN2C(=O)c3cccc4cccc(c34)C2=O)nc(-n2cnc3ccccc32)n1`, for which the growth was 66.7% in assay [1]; 88.9% in assay [2]; 39.2% in assay [3]; 83.7% in assay [4]; 63.3% in [5]; 67.1% in assay [6]. Also, the growth in [7] was 64.9%; in assay [8], 77.2%; in assay [9], 77.8%; in assay [10], 103%.
On to `O=c1[nH]nc(-c2ccccc2)c2c(-c3ccccc3)onc12`, for which the growth in assay [1] was 32.2%; in [2], 22.2%; in assay [3], -5.82% (active); in assay [4] it was 49.9%; in [5], 30.6%; in [6], 26.6%. The growth was 11% in [7], 34% in assay [8], 49.6% in assay [9] and 69.8% in assay [10].
Consider `COc1ccc(/C=N\NC(=O)c2cc(-c3ccc(Br)cc3)n(-c3ccc(S(N)(=O)=O)cc3)n2)cc1`, for which the growth was 33.3% in assay [1]; 36.7% in assay [2]; -27.8% (active) in assay [3]; 57.3% in assay [4]; 51.3% in assay [5]; 51.2% in assay [6]. Also, the growth in assay [7] was 42%; in [8], 32.3%; in [9] it was 45.4%; in assay [10], 47.4%.
As for `N=C(N)c1ccc(-c2ccc(-c3cncc4ccccc34)s2)s1`, the growth is -74.2% (active) in assay [1]; -77.1% (active) in [2]; -95.9% (active) in [3]; -54.8% (active) in assay [4]; -92.5% (active) in [5]; -80.8% (active) in [6]. Further, the growth is -89.5% (active) in assay [7], -64.5% (active) in assay [8], -78.1% (active) in assay [9] and -69.7% (active) in assay [10].
In the case of `NCCCNc1nc2ccccc2c2c(=O)c3cccc(Cl)c3sc12`, the growth in assay [1] was -79.6% (active); in assay [2] it was -63.2% (active); in assay [3], 41.7%; in assay [4], 49.8%; in assay [5], -51.7% (active); in assay [6], 43.8%. In addition, the growth in assay [7] was 60.3%; in assay [8] it was 51.4%; in assay [9], -90% (active); in assay [10], 53.2%.
As for `O=C1/C(=C/c2ccccc2)CCc2nc3ccccc3c(/C=C/c3ccc(Cl)cc3)c21`, the growth was 69.4% in [1]; 81.3% in [2]; 76.5% in assay [3]; 96.3% in assay [4]; 93.2% in assay [5]; 79.6% in assay [6]. Further, the growth in assay [7] was 89.8%; in assay [8], 73%; in assay [9] it was 84.7%; in [10], 91.8%.
In the case of `c1cc2ccc3cc2cc1CNCCOCCNCc1ccc2ccc(cc2c1)CNCCOCCNC3`, the growth in assay [1] was 96.7%; in assay [2] it was -34.3% (active); in assay [3] it was -98.7% (active); in assay [4] it was -21.8% (active); in assay [5] it was -20.4% (active); in assay [6], -38.1% (active). For the same compound, the growth in [7] was 1.54% (active); in assay [8], -52.8% (active); in [9], -25.3% (active); in assay [10], -8.69% (active).
For `COC(=O)[C@H](CSC)N(C)C(=O)[C@@H]1CSSC[C@@H](NC(=O)c2nc3ccccc3cc2O)C(=O)NCC(=O)N1C`, the growth was 99.1% in assay [1]; 76.1% in [2]; 132% in assay [3]; 92.7% in assay [4]; 91.2% in [5]; 72.7% in assay [6]. For the same compound, the growth is 38% in [7], 60% in [8], 48.3% in [9] and 83.4% in assay [10].
